PubChem BioAssay AID1159580 (chemical genetic matrix, 2015)
About 2,000 (36%) of roughly 5,500 compounds were called active. About 18% were inconclusive and are not listed. Rule as the data show it: active = normalized growth mostly below about 0.91 (no sharp cut-off); inconclusive = no clear call, values can overlap the other calls; inactive = mostly above about 0.92. The list shows a part of the results.

Assay: chemical genetic growth profiling, strain panel (AID 1159580);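 also: tested at 20 µM; growth read once vehicle control cultures reached saturation at 30 °C; 1 = growth at the plate median or of vehicle wells; lower values mean less growth of the strain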
Settings: S. cerevisiae deletion strains, growth OD

Measured: normalized growth

CC(=O)Oc1c(C)cccc1C(=O)O
inactive: locus YAL013W, strain DEP1, stronger effect = lower value 1.01 | locus YAL021C, strain ccr4, stronger effect = lower value 0.989 | locus YAL026C, strain drs2, stronger effect = lower value 1.01 | locus YAL030W, strain snc1, stronger effect = lower value 0.992 | locus YBL061C, strain skt5, stronger effect = lower value 1.01 | locus YBR009C, strain hhf1, stronger effect = lower value 1.01 | locus YBR021W, strain FUR4, stronger effect = lower value 0.989 | locus YBR023C, strain chs3, stronger effect = lower value 1 | locus YBR171W, strain sec66, stronger effect = lower value 1.02 | locus YBR229C, strain ROT2, stronger effect = lower value 0.988 | locus YBR231C, strain swc5, stronger effect = lower value 1.02 | locus YBR279W, strain paf1, stronger effect = lower value 1.01 | locus YCL011C, strain gbp2, stronger effect = lower value 1.01 | locus YCL016C, strain dcc1, stronger effect = lower value 0.998 | locus YCL029C, strain bik1, stronger effect = lower value 1.01 | locus YCL061C, strain MRC1, stronger effect = lower value 1.01 | locus YCL069W, strain vba3, stronger effect = lower value 1.01 | locus YCR088W, strain abp1, stronger effect = lower value 1.02 | locus YDL005C, strain med2, stronger effect = lower value 1.02 | locus YDL035C, strain GPR1, stronger effect = lower value 1.01 | locus YDL040C, strain nat1, stronger effect = lower value 1 | locus YDL074C, strain BRE1, stronger effect = lower value 1 | locus YDL101C, strain DUN1, stronger effect = lower value 1.01 | locus YDL134C, strain PPH21, stronger effect = lower value 1.01 | locus YDL185W, strain tfp1, stronger effect = lower value 0.999 | locus YDL192W, strain arf1, stronger effect = lower value 1.02 | locus YDR001C, strain nth1, stronger effect = lower value 1.01 | locus YDR069C, strain doa4, stronger effect = lower value 1.01 | locus YDR101C, strain arx1, stronger effect = lower value 1.02 | locus YDR137W, strain rgp1, stronger effect = lower value 0.985 | locus YDR150W, strain NUM1, stronger effect = lower value 1.01 | locus YDR159W, strain sac3, stronger effect = lower value 0.981 | locus YDR162C, strain NBP2, stronger effect = lower value 1 | locus YDR195W, strain ref2 0.994 | locus YDR297W, strain sur2, stronger effect = lower value 0.987 | locus YDR318W, strain mcm21, stronger effect = lower value 1.02 | locus YDR334W, strain swr1, stronger effect = lower value 1.01 | locus YDR335W, strain msn5, stronger effect = lower value 0.989 | locus YDR388W, stronger effect = lower value 1.01 | locus YDR392W, strain spt3, stronger effect = lower value 0.957 | locus YDR502C, strain sam2, stronger effect = lower value 1.02 | locus YEL003W, strain gim4, stronger effect = lower value 1.03 | locus YEL037C, strain rad23, stronger effect = lower value 1.02 | locus YEL061C, strain CIN8 (second series), stronger effect = lower value 1.01 | locus YEL061C, strain CIN8, stronger effect = lower value 0.995 | locus YER015W, strain faa2, stronger effect = lower value 1.01 | locus YER016W, strain bim1, stronger effect = lower value 0.984 | locus YER110C, stronger effect = lower value 1.02 | locus YER111C, strain swi4, stronger effect = lower value 1.02 | locus YER155C, strain BEM2 (second series), stronger effect = lower value 1.01 | locus YER155C, strain BEM2, stronger effect = lower value 1.01 | locus YER167W, strain BCK2, stronger effect = lower value 1.01 | locus YFR010W, strain ubp6, stronger effect = lower value 1.02 | locus YGL078C, strain dbp3, stronger effect = lower value 1.01 | locus YGL086W, strain mad1, stronger effect = lower value 1.01 | locus YGL167C, strain pmr1, stronger effect = lower value 1.01 | locus YGL173C, strain kem1, stronger effect = lower value 1.02 | locus YGL227W, strain vid30, stronger effect = lower value 1.01 | locus YGL240W, strain doc1, stronger effect = lower value 0.971 | locus YGL248W, strain PDE1, stronger effect = lower value 1.01 | locus YGL253W, strain hxk2, stronger effect = lower value 1.01 | locus YGR078C, strain PAC10, stronger effect = lower value 1 | locus YGR135W, strain pre9, stronger effect = lower value 1 | locus YGR229C, strain SMI1, stronger effect = lower value 1.02 | locus YGR252W, strain gcn5, stronger effect = lower value 1 | locus YHR013C, strain ard1, stronger effect = lower value 1.01 | locus YHR027C, strain rpn1, stronger effect = lower value 0.991 | locus YHR030C, strain SLT2, stronger effect = lower value 1.01 | locus YHR079C, strain IRE1 (second series), stronger effect = lower value 1 | locus YHR094C, strain hxt1, stronger effect = lower value 1.01 | locus YHR129C, strain ARP1, stronger effect = lower value 1.01 | locus YHR142W, strain chs7, stronger effect = lower value 1.02 | locus YHR200W, strain rpn10, stronger effect = lower value 1.02 | locus YIL066C, strain RNR3, stronger effect = lower value 1.01 | locus YIL073C, strain SPO22, stronger effect = lower value 1.05 | locus YIL125W, strain kgd1, stronger effect = lower value 1.01 | locus YIR030C, strain dcg1, stronger effect = lower value 1.01 | locus YJL092W, strain hpr5, stronger effect = lower value 1.01 | locus YJL095W, strain BCK1 (second series), stronger effect = lower value 0.977 | locus YJL095W, strain BCK1, stronger effect = lower value 1.01 | locus YJL115W, strain asf1, stronger effect = lower value 1.02 | locus YJL129C, strain trk1, stronger effect = lower value 1.04 | locus YJL134W, strain LCB3, stronger effect = lower value 1.01 | locus YJL154C, strain vps35, stronger effect = lower value 1 | locus YJL164C, strain tpk1, stronger effect = lower value 0.997 | locus YJL166W, strain qcr8, stronger effect = lower value 1 | locus YJL168C, strain set2, stronger effect = lower value 1.01 | locus YJL187C, strain SWE1 (second series), stronger effect = lower value 1.01 | locus YJL187C, strain SWE1, stronger effect = lower value 0.983
